Screening results from PubChem BioAssay.
Only some compounds are listed: those with a hit (about 4.8% of all), similar ones and a draw of the others.
ATXN2 expr inh: ATXN2 expression inhibition | HEK-293 ATXN2-luciferase reporter, luminescence, 24 h | Potency, µM (doses to about 57 µM), for inactives: at the highest dose activity change, negative = inhibition, usual class: inhibitors | hit rate 0.72% among 360,000 | AID 1745845; also: potency is read from the fitted curve at half-maximal effect; % is scaled to controls: 0 for no effect and ±100 for the full control effect; nearly all actives have a fitted effect of over 55% in size
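ATXN2-luciferase reporter cells (luciferase flanked by upstream and downstream ATXN2 gene portions) were treated 24 h at 37 °C with compounds at up to 57 uM. SteadyGlo luminescence gave expression; GF-AFC fluorescence gave viability.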
USP1 inh: inhibitors of human USP1/UAF1 deubiquitinase. Potency, µM (highest dose often 57.1 µM), inactives show at the highest dose activity change, negative = inhibition, usual class: inhibitors. hit rate 0.23% among 390,000. O94782. AID 743255. recombinant USP1/UAF1, Ub-Rhodamine cleavage fluorescence; also: potency is read from the fitted curve at half-maximal effect; % is scaled to controls: 0 for no effect and ±100 for the full control effect; nearly all actives have a fitted effect of over 60% in size
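High-throughput fluorogenic screen: 1nM USP1/UAF1 complex, Ub-Rho substrate 150nM final, 50mM HEPES pH 7.8 with 0.5mM EDTA, 0.1 mg/ml BSA, 1mM TCEP and 0.01% Tween-20.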
ATXN viability: cell viability loss in ATXN counter-screen | AID 651635 | S2 cells (HEK-293 line with an ATXN2-luciferase reporter) viability, CellTiter-Fluor protease fluorescence, 24 h | Potency, µM (titrated, usually from 56.7 µM), usual class: cytotoxic | hit rate 0.49% among 400,000; also: potency is read from the fitted curve at half-maximal effect; nearly all actives have a fitted effect of over 40% in size
IL1B secr inh: blocks inflammasome-driven IL-1 beta release. THP-1 LPS/ATP IL-1B secretion, AlphaLISA, 16 h; stronger effect = lower value. activity change, % at 57.5 µM. hit rate 4.7% among 360,000. AID 743279; in the data active = activity change below about -50%; inconclusive = mostly about -30% to -49%; also: % is scaled to controls: 0 for no effect and ±100 for the full control effect
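THP-1 cells pretreated 1 hr with compounds (up to 57.5 uM final), then stimulated with LPS (250 ng/mL final) plus ATP (1.25 mM final); secreted IL-1B measured by AlphaLISA after 16 hr, decreased signal indicating inhibition.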
USP2a inh: USP2a (human) protease inhibition. O75604. USP2 core, Ub-CHOP2 coupled fluorogenic reporter, 485/531. Potency, µM (top dose mostly 38.3 µM), for the others: at the top dose activity change, negative = inhibition, usual class: inhibitors. hit rate 0.01% among 330,000. AID 463254;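 also: potency is read from the fitted curve at half-maximal effect; plate controls were DMSO wells for no effect and full inhibition by NEM control for full effect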
Target sequence (O75604 whole entry, looked up): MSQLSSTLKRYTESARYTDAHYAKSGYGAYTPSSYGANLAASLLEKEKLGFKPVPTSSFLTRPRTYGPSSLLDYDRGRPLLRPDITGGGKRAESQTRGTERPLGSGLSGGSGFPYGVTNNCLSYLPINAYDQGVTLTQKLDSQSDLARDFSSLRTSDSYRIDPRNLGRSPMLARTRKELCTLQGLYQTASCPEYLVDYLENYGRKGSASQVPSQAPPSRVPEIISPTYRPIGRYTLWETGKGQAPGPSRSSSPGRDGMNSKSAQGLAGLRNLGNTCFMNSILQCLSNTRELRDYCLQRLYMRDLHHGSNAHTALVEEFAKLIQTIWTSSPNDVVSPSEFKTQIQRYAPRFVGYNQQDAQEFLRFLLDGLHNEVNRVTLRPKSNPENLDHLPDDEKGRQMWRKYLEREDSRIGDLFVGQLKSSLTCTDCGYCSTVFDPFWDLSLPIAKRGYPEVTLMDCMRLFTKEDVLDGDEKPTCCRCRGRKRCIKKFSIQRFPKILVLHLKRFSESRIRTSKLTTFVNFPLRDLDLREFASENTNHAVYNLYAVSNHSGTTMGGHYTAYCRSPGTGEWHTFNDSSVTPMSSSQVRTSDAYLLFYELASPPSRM
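Cell-free coupled assay: 10nM USP2 core preincubated 30min RT with compound in Tris-HCl pH 8.0/CaCl2/CHAPS buffer, then 25nM Ub-CHOP2 and 25nM reporter substrate; fluorescence (Ex 485/Em 531) read after 60min RT, normalized to NEM inhibition, concentration-response curves fitted.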
Starred values were filed as active, the others as inactive; i = inactive; ? = inconclusive; · = no result shown; [ ] = dose if it differs, or a comment. Unless noted, calls follow the shape of the dose curve; as a rule, active = well fitted curve in the direction sought with a large enough effect; inconclusive = small, poorly fitted or top-dose-only effect, or another doubt; inactive = no such curve, though single readings can be large; an effect the other way counts as inactive or inconclusive.

SMILES | ATXN2 expr inh | USP1 inh | ATXN viability | IL1B secr inh | USP2a inh
COc1ccc(C(CCNCc2ccc(N(C)C)cc2)c2ccccc2)cc1 (stereo not given) | ? | -13% | 22µM* | -101* | 4%
C[C@H](O)[C@@H]1C(=O)N2C(C(=O)O)=C(S[C@@H]3CN[C@H](CNS(N)(=O)=O)C3)[C@@H](C)[C@@H]12 | -1% | · | · | · | ·
Cc1noc(C)c1S(=O)(=O)N(C)C[C@H]1Oc2c(NC(=O)NC3CCCCC3)cccc2C(=O)N([C@H](C)CO)C[C@@H]1C | -1% | -12% | ? | -7 | 6%
CCn1nnnc1NCc1ccc(SC)cc1 | 1% | -13% | i | -77* | 0%
Cc1c(OC(C)C(=O)NCC2CCC(C(=O)O)CC2)ccc2c3c(c(=O)oc12)CCCC3 (stereo not given) | 0% | -20% | i | 16 | 1%
C/C(=N\NC(=O)C1CC1)c1ccccc1Br | 12% | -24% | i | -8 | 3%
CC1CCC(C(C)C)C(OC(=O)CSc2nnc(N)s2)C1 (stereo not given) | 2% | -21% | i | 14 | -1%
COc1cc(=O)n2c(c1C(=O)N(C)Cc1nonc1C)CCN(Cc1cc(C)c(C)cc1C)CC2 | · | · | i | · | ·
Cn1cc(S(=O)(=O)c2ccc(Cl)cc2)c(=O)c2cc(F)c(N3CCCC3)cc21 | · | -3% | · | · | ·
CSc1ccc(CCNC(=O)C2CCCN(c3ncnc4c3nc3n4CCCCC3)C2)cc1 (stereo not given) | -12% | -6% | i | -69* | 0%
C/C(=N\NC(=O)c1ccc(O)cc1)c1ccc2c(c1)Nc1ccccc1S2 | 0% | -13% | i | -101* | 0%
CCOc1ccc(N=C2NC(=O)S/C2=C\c2ccc(Cl)cc2)cc1 | -22% | -5% | i | -12 | 2%
Cc1ccccc1COc1cccn2c(N(C)C(=O)CCC3CCCC3)c(C)nc12 | ? | · | ? | -57* | ·
CCC(C)(C)NC(=O)C(c1ccc(F)cc1)N(Cc1ccco1)C(=O)c1cnccn1 (stereo not given) | 5% | 6% | i | -83* | 2%
O=C(NCc1ccco1)c1cccc2c1C(=O)c1ccc(N3CCC(N4CCCCC4)CC3)cc1S2(=O)=O | 9% | ? | ? | -22 | ·
CCc1ccc(OC2(C)CCN(Cc3ccccc3OC(F)F)C2)cc1 (stereo not given) | -3% | · | i | 11 | ·
O=C(CC1Oc2ccccc2NC1=O)NCc1ccccc1 (stereo not given) | 4% | -7% | i | 5 | -2%
O=C(C[C@H]1C[C@H](C(=O)N2CCCCC2)[C@@]2(CCc3ccccc3)c3[nH]c4cc(-c5ccco5)ccc4c3CCN2C1=O)NCCN1CCOCC1 | ? | -30% | · | -58* | -15%
COc1ccc(NC(=O)N(C)[C@H]2C[C@H]3c4[nH]c5ccccc5c4CCN3C(=O)[C@H]2CO)cc1 | 2% | -22% | i | -11 | ·
COc1ccc(Nc2nc(NCc3ccco3)nc(N3CCOCC3)n2)cc1 | -18% | -9% | i | -57* | 0%
CC1Cc2ccccc2N1C(=O)COc1ccc2c(c1)OCO2 (stereo not given) | 58% | -8% | i | -56* | 4%
COc1ccc2[nH]c3c(c2c1)CCNC3=O | 31% | · | i | · | ·
Cc1ccc(/C=N/Nc2nc(N3CCCCC3)nc(N3CCCCC3)n2)o1 | -15% | -9% | i | -29 | 0%
C/C(=N\NC(=O)C(C)n1nc(C)c([N+](=O)[O-])c1C)c1ccccc1O (stereo not given) | 16µM* | -2% | i | 49 | -1%
COc1ccc(C(=O)/C(=C\c2ccco2)N2C=CC=CC2=C(C#N)C#N)cc1 | 14µM* | -24% | · | -96* | 3%
SMILES | ATXN2 expr inh | USP1 inh | ATXN viability | IL1B secr inh | USP2a inh
C=CCn1c(C)cc(-c2csc(N)n2)c1C | 25% | -21% | i | -13 | 2%
O=S(=O)(c1ccc(N2CC=C(c3ccccc3)CC2)nc1)N1CCCC1 | ? | -19% | i | -93* | -1%
OC(CNc1nc(-c2cccnc2)nc2ccccc12)c1ccccc1 (stereo not given) | ? | -17% | i | -66* | 2%
C=CCn1c(SCC(=O)NCC2CCCO2)nc2sc(CC)cc2c1=O (stereo not given) | 5% | -13% | i | -12 | 8%
CCOP(=O)(OCC)c1nc(-c2ccc(Cl)cc2Cl)oc1N1CCCCC1 | -31% | -9% | i | -113* | 2%
O=C(NNC(=O)C12CC3CC(CC(C3)C1)C2)c1ccccn1 | ? | 0% | ? | -97* | 0%
CC(C)C[C@@H](CN1CCC[C@H]1CN1C(=O)C(=O)NC[C@@H]1Cc1ccc(O)cc1)N1C[C@H](Cc2ccccc2)N(CCc2ccccc2)C(=O)C1=O | 12% | · | i | ? | ·
CCc1cc2c(Sc3nc4ccccc4s3)ncnc2s1 | ? | -5% | ? | ? | 2%
COc1cccc(C(C)(O)c2nc(-c3cccc4cccnc34)cs2)c1 (stereo not given) | -5% | · | i | 28 | ·
O=C(CSc1n[nH]c(=O)n1C1CC1)NCc1ccccc1 | -3% | -5% | i | 9 | 1%
CCn1c(C(=O)N(C2CC2)C2CC2)cc2c3c(ncn3C)c(Nc3cc(C)n(C)n3)nc21 | -1% | · | · | · | ·
O=[N+]([O-])c1cccc(CON=Cc2ccccc2O)c1 | · | -21% | i | 1 | ·
CCC1CN(CCNC(=O)c2cscn2)Cc2cc(OC)ccc2O1 (stereo not given) | · | · | i | · | ·
COc1ccccc1-c1cc(C(=O)Nc2c(C)nn(Cc3ccc(Cl)cc3)c2C)no1 | ? | -12% | ? | · | ·
COc1c(Cl)cc(Cl)cc1C(=O)Nc1ccc(CN2CCOCC2)cc1 | 0% | -11% | i | -58* | 2%
CCOC(=O)C1CCN(C(=O)CNC(=O)Cn2c(C)cc3ccccc3c2=O)CC1 | 8% | -7% | i | -15 | -1%
N#C/C(=C\c1cccc(Oc2ccccc2)c1)C(=O)N1CCOCC1 | 21% | -8% | i | -100* | -1%
[Cl][In]([Cl])[Cl] | 6%[116 µM] | · | i | · | ·
CC(C)CCCCCCNC(=S)Nc1ccc(S(=O)(=O)N2CCOCC2)cc1 | ? | -13% | ? | -82* | 1%
CC(=O)c1c(C)nn(CC(O)Cn2c3c(c4cc(C)ccc42)CCCC3=O)c1C (stereo not given) | -5% | -4% | i | -62* | 2%
O=C1C(NS(=O)(=O)c2ccc(Br)cc2)=C(N2CCCCC2)C(=O)c2ccccc21 | · | ? | ? | -21 | -2%
COc1cccc(-c2nc(N3CCN(C)CC3)c3ccccc3n2)c1O | ? | -17% | i | -98* | -1%
COc1ccc(N(C(=O)COc2ccc(C)cc2)S(=O)(=O)c2ccc(C)cc2)cc1 | ? | -21% | ? | 15 | -1%
COc1ccc(Br)cc1/C=C/C(=O)c1ccc(NC(C)=O)cc1 | 22µM* | -2% | ? | -99* | 1%
Cc1ccc(O)c(C(=O)/C=C/c2ccc3c(c2)OCCCO3)c1 | 2% | -19% | i | -105* | -7%
O=C1N(c2ccccc2)C[C@@H]2C[C@@H](c3cc4ccccc4o3)N3CCC[C@@]123 | 0.3µM* | -9% | ? | -103* | 2%
O=C(Nc1cc(S(=O)(=O)N2CCOCC2)ccc1N1CCCCC1)c1ccccc1Br | 8% | -5% | i | -59* | -8%
